Several values for one entry are separate records, joined by “and”; a condition that tells them apart may be missing. Equal values may be shown once. The panel holds about 83,000 compounds, 20% with a hit somewhere; the sample as a whole holds those more often.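 Cells were grown in 96-well plates and exposed to the test compound at a single concentration for 48 hours; results are reported as percent growth, with values below 10 considered active.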 Activity calls are given as the source filed them.
The compounds below were run on HL-60(TB) leukemia (assay: NCI-60 one-dose screen, 48 h (100 = growth as untreated, 0 = no growth, -100 = all killed)). Conditions: 10 µM unless noted.
`O=c1c2ccccc2oc2ccc(OCCCCCN3CCCCCC3)cc12` was tested, and the growth was 38% (inactive). `O=[N+]([O-])c1ccc(NC2CCCCC2)nc1` was tested, and the growth was 110% (inactive). `NC(=S)NNC1CCCCC1` was tested, and the growth was 67.3% (inactive). With `O=C(C[P+](c1ccccc1)(c1ccccc1)c1ccccc1)C[P+](c1ccccc1)(c1ccccc1)c1ccccc1` the growth was -43.6% (active). For `COC(=O)[C@H](Cc1cnc[nH]1)NC(=O)[C@@H](NC(=O)Nc1cc(C(F)(F)F)cc(C(F)(F)F)c1)C(C)C`, the growth was -62.5% [100 µM] (active). With `COc1ccc(C2C=C(c3ccc(OC)c(OC)c3)N=C3SC=C(C)N32)c(Br)c1` (stereo unspecified) the growth was 101% (inactive). In the case of `NC(=O)c1cc2c3ccccc3ccn2c1-c1ccccc1`, the growth is reported as -3.94% (active). `COc1ccc(-c2cnnn2-c2nonc2-n2cccc2)cc1OC` was tested, and the growth was 11% (inactive). In the case of `NC(N)=NN=C(c1ccccc1)c1ccccc1`, the growth is reported as -8.59% (active). For `N#Cc1ccc(NC(=O)c2ccc3cccnc3c2O)cc1`, the growth was 4.59% (active). For `N#C/C(=C\c1ccc[nH]1)c1cc2ccccc2[nH]1`, the growth was 64.8% (inactive). With `COc1ccc(C(CC(=O)c2ccc3c(c2)OCO3)C(=O)O)cc1OC` (stereo unspecified) the growth was 101% (inactive) and 99.7% (inactive). `C#Cc1cccc(Nc2ncnc3ccc(-c4cnc(N)nc4)cc23)c1` was tested, and the growth was 34.2% (inactive). `COc1ccc(-c2c(C)noc2-c2ccc(O)cc2O)cc1` was tested, and the growth was 64.9% (inactive). For `CC(=O)Nc1ccc(OC(C)=O)cc1`, the growth was -9.02% (active) and 104% (inactive). In the case of `Cc1cc(C)cc(S(=O)(=O)n2ccc(-c3ccc4c(c3)CCC(C)(C)O4)n2)c1`, the growth is reported as 99.8% (inactive).

— PubChem BioAssay (NCI)
